Laboratory results reported in PubChem BioAssay (NCATS).
Inconclusive results are not listed. Where a call stands in place of a potency, no number is given. Activity calls are given as the source filed them. Calls follow the shape of the dose curve; as a rule, active = well fitted inhibition curve with a large enough effect; inconclusive = small, poorly fitted or top-dose-only effect; inactive = no such curve, though single readings can be large or run the other way.

biological target: Tyrosine-protein kinase Yes (Homo sapiens) (UniProt P07947); assay: qHTS for small molecule inhibitors of Yes1 kinase: Primary Screen (AID 686947); conditions: Yes1 kinase biochemical qHTS inhibition; series mostly up to 76.9 µM; also: nearly all actives have a fitted effect of over 60% in size
From the text: The Src family of non-receptor protein tyrosine kinases contains nine members, including Yes1, Src, Fyn, Lyn, and […]. These kinases have important roles in a variety of cellular functions, such as cell proliferation, survival, and differentiation. Src, the most well characterized member of this family, has been previously identified as a proto-oncogene. […] In melanoma, it has been shown that Yes1, and not other family members, such as Src, is functionally involved in the malignant phenotype. Additionally, a recent study examining the downregulation of Yes1 by shRNA found significant effects on cell survival/growth for basal-like and Her2-positive breast cancers. Despite the potential for Yes1 to be a target for the above-described cancers, there are very few reports on the identification of potent and selective inhibitors of Yes1 kinase. Antagonists of Yes1 would further elucidate Yes1 biology and help to confirm whether Yes1 is a viable target for therapeutic intervention in a variety of cancers.
A compound that inhibits Yes1 could be important for the treatment of various cancers in which Yes1 is highly expressed and can also be used as a tool compound to help further elucidate Yes1 biology. To that end, we have developed a sensitive HTS biochemical assay for Yes1 activity. This assay was screened against several small compound libraries to look for modulators of activity. Inhibition is the desired output for this assay.
NIH Molecular Libraries Probe Production Centers Network [MLPCN]
NIH Chemical Genomics Center [NCGC]
Two micoliter of Yes1 enzyme (columns 1-2, 5-48; Millipore, Billerica, MA) are dispensed into Greiner, white solid-bottom 1536-well assay plates; columns 3 and 4 receive buffer without Yes1 as a control for maximum inhibition. Compounds (23 nL) are then transferred via Kalypsys pin tool equipped with 1536-pin array (10 nL slotted pins, V&P Scientific, San Diego, CA). […] Following addition of compound and a 20 minute incubation, 1 uL of substrate (ATP and poly-E4Y from Sigma-Aldrich, St. Louis, MO) is added, and the biochemical reaction is allowed to progress for 60 minutes at room temperature. The production of ADP is then quantified by the ADP-Glo Kit (Promega, Madison, WI). First, 2 uL of the first kit reagent is added, and the reaction is incubated for 45 minutes; then, 4 uL of the second kit reagent are added and the reaction is incubated for 30 minutes at which time the luminescence is read on a Viewlux plate reader (Perkin-Elmer, Waltham, MA). The final concentration of reagents in the reaction are 4 nM Yes1, 0.1 mM ATP, 100 uM EGTA, 10 mM MgCl2, 0.3 mg/mL poly(E4Y), 50 mM Tris pH 7.5, 1 mM DTT, 150 mM NaCl, 0.01% Brij-35, and 5% glycerol. Data are normalized to DMSO-treated control columns with (maximum signal) and without (minimum signal) enzyme.
Potency is read from the fitted curve at half-maximal effect.

Sequence of Tyrosine-protein kinase Yes (Homo sapiens) (P07947 whole entry, looked up): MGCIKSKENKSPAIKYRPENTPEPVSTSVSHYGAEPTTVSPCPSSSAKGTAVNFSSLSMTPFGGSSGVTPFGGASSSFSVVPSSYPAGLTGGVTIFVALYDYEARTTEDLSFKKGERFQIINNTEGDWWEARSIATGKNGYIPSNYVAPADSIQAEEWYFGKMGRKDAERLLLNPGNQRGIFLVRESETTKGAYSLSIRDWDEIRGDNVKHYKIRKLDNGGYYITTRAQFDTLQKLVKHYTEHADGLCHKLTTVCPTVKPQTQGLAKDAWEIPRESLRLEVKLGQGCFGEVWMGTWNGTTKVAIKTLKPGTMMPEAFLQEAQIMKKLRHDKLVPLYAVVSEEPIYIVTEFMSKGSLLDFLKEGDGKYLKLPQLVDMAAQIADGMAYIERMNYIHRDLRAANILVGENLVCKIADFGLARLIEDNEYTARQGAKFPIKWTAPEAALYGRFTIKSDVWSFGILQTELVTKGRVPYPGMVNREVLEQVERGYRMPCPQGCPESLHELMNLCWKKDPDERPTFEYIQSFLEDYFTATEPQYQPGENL

Compound	Potency
C[C@]12CC[C@H](O)CC1=CC[C@@H]1[C@H]2CC[C@]2(C)C(c3cccnc3)=CC[C@H]12	inactive
CCOC(=O)N[C@@H]1CC[C@@H]2[C@@H](C1)C[C@H]1C(=O)O[C@H](C)[C@H]1[C@@H]2C=Cc1ccc(-c2cccc(F)c2)cn1	inactive
CC(C)OC(=O)C1=CN(C(=O)c2ccc(F)c(F)c2)CC(C)(C)c2c1[nH]c1ccccc21	inactive
CC1(C)Cc2c(-c3ccccc3)c(-c3ccc(Cl)cc3)c(CC(=O)O)n2C1	inactive
CC[C@H](Nc1ncnc2nc[nH]c12)c1nc2cccc(F)c2c(=O)n1-c1ccccc1	inactive
CCC(C)(C)C(=O)O[C@H]1C[C@@H](C)C=C2C=C[C@H](C)[C@H](CC[C@@H]3C[C@@H](O)CC(=O)O3)[C@H]21	inactive
COc1ccc(COc2cc3oc(=O)c4cc(C(C)O)ccc4c3cc2OC)cc1 (stereo not given)	inactive
Cn1cnc2c(F)c(Nc3ccc(Br)cc3Cl)c(C(=O)NOCCO)cc21	inactive
OC(CN1CCC(Cc2ccc(F)cc2)CC1)c1ccc(Cl)cc1 (stereo not given)	inactive
S=C(NCc1ccc2c(c1)OCO2)N1CCN(c2ncnc3c2oc2ccccc23)CC1	inactive
COc1cccc2cc(-c3nc(C4CCC(C(=O)O)CC4)n4ncnc(N)c34)[nH]c12 (stereo not given)	0.0688 µM (active)
O=C(OCC#CCSc1nnc(-c2ccc3ccccc3c2)o1)c1cc2ccccc2s1	inactive
C[C@@H]1CN(Cc2ccc(F)cc2)[C@@H](C)CN1C(=O)c1cc2c(C(=O)C(=O)N(C)C)cn(C)c2cc1Cl	inactive
Cc1cnc(Nc2ccc(OCCN3CCCC3)cc2)nc1Nc1cccc(S(=O)(=O)NC(C)(C)C)c1	inactive
COCC(=O)NCC=Cc1ccc2ncnc(Nc3ccc(Oc4ccc(C)nc4)c(C)c3)c2c1	5.47 µM (active)
CN(C)C(=O)c1ccc(S(=O)(=O)c2ccc(NC(=O)[C@@](C)(O)C(F)(F)F)c(Cl)c2)cc1	inactive
C/C(=C\C(=O)Nc1ccccc1C(=O)O)c1ccc2ccccc2c1	inactive
CN(C)c1ccc(C2Nc3ccc4ccccc4c3C3=C2C(=O)CC(C)(C)C3)cc1Br (stereo not given)	inactive
CCc1ccc(CCOc2ccc(CC3SC(=O)NC3=O)cc2)nc1 (stereo not given)	1.73 µM (active)
COc1ccc(C2=N[C@H](c3ccc(Cl)cc3)[C@H](c3ccc(Cl)cc3)N2C(=O)N2CCNC(=O)C2)c(OC(C)C)c1	12.2 µM (active)

Compound	Potency
Cc1[nH]c(=O)c(C#N)cc1-c1ccc2nccn2c1	inactive
O=S(=O)(N=Cc1c(O)ccc2ccccc12)c1cccs1	inactive
Cc1cc(C=c2sc3nc4ccccc4n3c2=O)c(C)n1-c1ccccc1	inactive
CCN(CC)CCCC(C)Nc1nc(C)cc(Nc2ccc3nc(C)cc(N)c3c2)n1 (stereo not given)	inactive
CN[C@@H](C)C(=O)N[C@H]1CCCC[C@H]2CC[C@@H](C(=O)N[C@@H](c3ccccc3)c3cn(CCCCc4ccc(CCCCn5cc([C@@H](NC(=O)[C@@H]6CC[C@@H]7CCCC[C@H](NC(=O)[C@H](C)NC)C(=O)N76)c6ccccc6)nn5)cc4)nn3)N2C1=O	inactive
CCOc1ccn(-c2ccc(F)cc2)c(=O)c1C(=O)Nc1ccc(Oc2ccnc(N)c2Cl)c(F)c1	1.94 µM (active)
N#Cc1ccc(C(c2ccc(C#N)cc2)n2cncn2)cc1	inactive
CCOc1cc(N2CCC(O)CC2)ccc1Nc1ncc2c(n1)N(C)c1ccccc1C(=O)N2C	inactive
Cc1c(C)c2c(c(C)c1O)CCC(C)(COc1ccc(CC3SC(=O)NC3=O)cc1)O2 (stereo not given)	inactive
Cc1cccc(-c2[nH]c(C(C)(C)C)nc2-c2ccc3nccnc3c2)n1	0.688 µM (active)
NC(N)=NC(=O)c1nc(Cl)c(N)nc1N	inactive
COc1cc2nccc(Oc3ccc(NC(=O)NC4CC4)c(Cl)c3)c2cc1C(N)=O	3.45 µM (active)
Cc1cc(-c2ccc(CC(=O)Nc3ccc(-c4cccnc4)cc3)cc2)ccn1	inactive
CCCc1nc2c(C)cc(-c3nc4ccccc4n3C)cc2n1Cc1ccc(-c2ccccc2C(=O)O)cc1	inactive
CNC(=O)c1ccc(C)c(-n2c(C)cc(OCc3ccc(F)cc3F)c(Br)c2=O)c1	inactive
NC(=O)c1ccc(-c2nc(-c3ccc4c(c3)OCO4)c(-c3ccccn3)[nH]2)cc1	inactive
COc1cc(Nc2ncc3c(n2)-c2ccc(Cl)cc2C(c2c(F)cccc2OC)=NC3)ccc1C(=O)O	0.0218 µM (active)
Oc1cccc(-c2nc(N3CCOCC3)c3oc4ncccc4c3n2)c1	inactive
COc1ccc(CC2=NN3C([C@@H](CCc4ccccc4)[C@@H](C)O)=NC(C)C3C(=O)N2)cc1OC (stereo not given in full)	inactive
CN([C@@H](Cc1ccc(OS(=O)(=O)c2cccc3cnccc23)cc1)C(=O)N1CCN(c2ccccc2)CC1)S(=O)(=O)c1cccc2cnccc12	inactive
